KCNQ2 enhance = enhances the rat KCNQ2 potassium channel; CHO-K1 KCNQ2, FluxOR thallium flux fluorescence; active compounds read high; B-score at 10 µM; hit rate 0.54% among 310,000; AID 2239;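 active means fluorescence ratio B-score at least 3 SD of library B-scores, with initial fluorescence B-score within 3 of them, cut at about 5.3 in these data; same plate scores as AID 2156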;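 further: B-score of peak minus minimum over baseline fluorescence ratio after K+ and Tl+ stimulus; positive B-score means potentiation of KCNQ2 with more thallium influx and brighter signal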
Target sequence (O88943 whole entry, looked up): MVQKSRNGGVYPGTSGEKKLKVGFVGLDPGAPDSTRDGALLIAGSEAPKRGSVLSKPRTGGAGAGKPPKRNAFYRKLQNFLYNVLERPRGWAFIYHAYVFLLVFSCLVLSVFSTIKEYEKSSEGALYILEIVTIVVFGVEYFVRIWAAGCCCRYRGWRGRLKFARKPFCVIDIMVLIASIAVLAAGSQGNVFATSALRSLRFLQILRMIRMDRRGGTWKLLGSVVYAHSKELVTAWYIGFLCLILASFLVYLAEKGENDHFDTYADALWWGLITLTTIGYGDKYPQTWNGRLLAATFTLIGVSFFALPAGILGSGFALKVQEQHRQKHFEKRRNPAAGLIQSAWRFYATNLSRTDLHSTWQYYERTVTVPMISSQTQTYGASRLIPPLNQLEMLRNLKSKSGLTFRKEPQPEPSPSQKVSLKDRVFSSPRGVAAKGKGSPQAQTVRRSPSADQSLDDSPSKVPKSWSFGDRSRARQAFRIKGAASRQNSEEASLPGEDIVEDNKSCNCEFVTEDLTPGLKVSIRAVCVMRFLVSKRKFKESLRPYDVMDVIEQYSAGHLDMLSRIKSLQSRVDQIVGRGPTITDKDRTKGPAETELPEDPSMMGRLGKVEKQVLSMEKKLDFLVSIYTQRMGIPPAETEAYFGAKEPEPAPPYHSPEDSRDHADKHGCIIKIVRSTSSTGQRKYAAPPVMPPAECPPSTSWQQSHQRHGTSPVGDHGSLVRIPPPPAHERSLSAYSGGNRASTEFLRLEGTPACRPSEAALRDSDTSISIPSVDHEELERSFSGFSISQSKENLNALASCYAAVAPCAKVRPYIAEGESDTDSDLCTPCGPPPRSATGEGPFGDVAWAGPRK
KCNQ2 block = inhibitors of rat KCNQ2 potassium channel; O88943; B-score at 10 µM; hit rate 1.1% among 310,000; CHO-K1 KCNQ2, FluxOR thallium flux, 20 min; active compounds read low;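 active means fluorescence ratio B-score at most minus 3 library SDs, with starting brightness B-score within 2 library SDs, cut at about -5.5 in these data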
KCNQ2 inh conf = confirmation of rat KCNQ2 potassium channel inhibitors; KCNQ2-expressing cells, thallium flux, inhibition; active compounds read low; hit rate 57% among 1,000; shares compounds with KCNQ2 block; activity change, negative = inhibition, % at 10 µM; AID 493025;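 further: 0% = vehicle wells and values are ratio percent relative to vehicle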
KCNQ1 spec = selectivity of KCNQ2 inhibitors against human KCNQ1; shares compounds with KCNQ2 block; KCNQ1-expressing cells, FluxOR thallium flux fluorescence; active compounds read low; activity change, negative = inhibition, % at 10 µM; hit rate 15% among 1,000;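 active means activity change at least 3 SD of negative controls below their mean in both duplicate wells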;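 further: CHO cells stably transfected with KCNQ1 and depolarized by potassium stimulus; peak minus minimum fluorescence over baseline after thallium addition; 0% = vehicle negative control and -100% = blank without thallium stimulus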
CHO parental ctr = activity in parental CHO cells lacking KCNQ2; thallium flux counter-screen; active compounds read low; AID 493029; shares compounds with KCNQ2 block; activity change, % at 10 µM; hit rate 14% among 1,000;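 further: 0% = vehicle negative controls with stimulus buffer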
KCNQ2 inh confirm = confirmation of rat KCNQ2 potassium channel inhibitors | shares compounds with KCNQ2 block | KCNQ2-expressing cells, automated patch clamp current | calls only at 10 µM | hit rate 49% among 550 | AID 588531
Starred values were filed as active, the others as inactive; i = inactive; / = no result given; + = active, no number. Only some compounds are listed: those with a hit (about 1.6% of all), similar ones and a draw of the others. Unless noted, how the calls were made is not given here.

SMILES | KCNQ2 enhance | KCNQ2 block | KCNQ2 inh conf | KCNQ1 spec | CHO parental ctr | others
CCn1c(=O)c(C(=O)NCc2ccc(Cl)cc2)c(O)c2ccccc21 | -7.6 | -7.6* | -25%* | i | i | KCNQ2 inh confirm=i
C=CCn1c(Sc2ncc([N+](=O)[O-])s2)n[nH]c1=O | -9.8 | -9.8* | -40%* | i | i | KCNQ2 inh confirm=i
O=C(Nc1ccccc1)N1N=C(c2ccc(F)cc2)CC1c1ccc(F)cc1 (stereo not given) | -6.7 | -6.7* | i | i | i
Cc1ccc(/C(N)=N/OC(=O)N2c3ccccc3Sc3ccccc32)cc1 | -8.5 | -8.5* | -26%* | i | i | KCNQ2 inh confirm=+
CCN(CC)CCOC(=O)CCc1cccc2ccccc12 | 2.1 | i | / | / | /
CCN1CCN(S(=O)(=O)Cc2ccccc2Cl)CC1 | / | i | / | / | /
CC(C)(C)n1nnnc1C(c1cccs1)N1CCCC2(CCCCC2)C1 (stereo not given) | -7.5 | -7.5* | -33%* | -38%* | -30%* | KCNQ2 inh confirm=i
CCOC(=O)/C(=N\Nc1cc(C(F)(F)F)ccc1Cl)N(CC)CC | -8.9 | -8.9* | i | i | i
CN1CCN(c2c(/C=N/O)c3ccccc3n2C)CC1 | 1.7 | i | / | / | /
COc1ccc(C(C(=O)NC(C)(C)C)N(Cc2cccnc2)C(=O)CCC(=O)Nc2cc(C)on2)cc1 (stereo not given) | 0.08 | i | / | / | /
Cc1ccc(C)c(N(CC(=O)NC2CCCC2)C(=O)CCC(=O)Nc2nccs2)c1 | 0.17 | i | / | / | /
COc1ccccc1-c1nc(=S)c(C(C)=O)c(C)[nH]1 | 0.12 | i | / | / | /
CCOC(=O)CNc1c(-c2ccc(OC)cc2)nc2ccc(Cl)cn12 | -8.9 | -8.9* | -28%* | i | i | KCNQ2 inh confirm=+
Cc1ccc(C(=O)NCCNC(=O)c2ccco2)cn1 | / | i | / | / | /
CN(C)CCNC(=O)/C(=C/c1ccc(-c2ccc(Cl)cc2Cl)o1)NC(=O)c1ccccc1 | -9.5 | -9.5* | -39%* | -35%* | -33%*
O=C(Nc1nnc(SCc2ccc(F)cc2)s1)c1cccnc1Cl | / | i | / | / | /
Cc1ccc(C)c(NC(=S)/C(=C(\[O-])c2ccc(Cl)s2)[n+]2ccccc2)c1 | 0.75 | i | / | / | /
CCCn1c(=S)[nH]c2ccccc2c1=O | 1.2 | i | / | / | /
COc1ccc(N2CCN(c3nccs3)CC2)cc1 | / | i | / | / | /
CC(C(=O)NCCS(=O)(=O)c1ccc(Br)cc1)S(=O)(=O)c1ccc(Cl)cc1 (stereo not given) | / | i | / | / | /
Cc1cccc(C(CC(=O)NCc2ccco2)c2ccccc2)c1O (stereo not given) | 0.02 | i | / | / | /
COC(=O)c1ccc(NC(=S)NC2CCc3ccccc32)cc1 (stereo not given) | / | i | / | / | /
COc1cc(C(=O)COC(=O)C2CCN(c3ccc(C(F)(F)F)cn3)CC2)ccc1OC(F)F | -9.9 | -9.9* | i | i | i
COc1ccc(Br)cc1CN(C)C(=O)c1ccccc1OCc1c(C)noc1C | -8.6 | -8.6* | i | i | i
O=C(Nc1cc(Cl)cc(Cl)c1)C(NCC1CCCO1)c1ccccc1 (stereo not given) | -7.8 | -7.8* | i | i | i
SMILES | KCNQ2 enhance | KCNQ2 block | KCNQ2 inh conf | KCNQ1 spec | CHO parental ctr | others
COc1cccc(C(=O)N/N=c2\sc3ccccc3n2C)c1 | 2.1 | i | / | / | /
Cc1ccc(CC(=O)NC(C)CCc2ccccc2)cc1 (stereo not given) | / | i | / | / | /
COCCCNCCCCOc1ccc(OCc2ccccc2)cc1 | 0.41 | i | / | / | /
COc1ccc(Cc2c(Cl)ncnc2Cl)cc1 | / | i | / | / | /
O=C(CN1CCCCCC1)Nc1ccccc1C(=O)Nc1ccccc1 | 1.7 | i | / | / | /
COc1ccc(C(CC(=O)c2ccc(C)cc2)Nc2ccc([N+](=O)[O-])cc2)cc1 (stereo not given) | -6.9 | -6.9* | -42%* | -33%* | -26%* | KCNQ2 inh confirm=i
O=C(CSc1nc(-c2ccco2)cc(C(F)(F)F)n1)N1CCN(c2ccc(Cl)cc2)CC1 | 3 | i | / | / | /
O=C(/C=C/c1ccc(Cl)cc1)N(Cc1ccccc1)c1ccccn1 | -8.3 | -8.3* | -31%* | i | i | KCNQ2 inh confirm=+
c1ccc(C2=Nc3c(ccc4ccccc34)C(c3ccncc3)=NN2)cc1 | -12 | -12* | -29%* | i | i | KCNQ2 inh confirm=+
O=C(N/N=C(\c1ccccc1)c1cccnc1)c1cc(O)ccc1O | / | i | / | / | /
COc1ccc(N2CC(C(=O)Nc3nnc(SCC(=O)NCC4CCCO4)s3)CC2=O)cc1 (stereo not given) | 0.97 | i | / | / | /
CCN1CCN(S(=O)(=O)c2ccc(Cl)c(C(=O)Nc3ccccc3N3CCOCC3)c2)CC1 | / | i | / | / | /
COc1ccc(/C=C(/C(=O)c2cccs2)N2C=CC=CC2=C(C#N)C#N)cc1 | -7.9 | -7.9* | -42%* | i | i | KCNQ2 inh confirm=i
CCOC(=O)c1cnc2c(OC)cccc2c1N1CC(C)CC(C)C1 (stereo not given) | 1.2 | i | / | / | /
COc1ccc(Cc2nnc(NC(=O)C3CCN(C(=O)c4ccco4)CC3)s2)cc1 | / | i | / | / | /
CCOc1ccccc1N(C)S(=O)(=O)c1ccc2c(c1)CC(C)N2C(=O)C1CC1 (stereo not given) | 0.01 | i | / | / | /
Cc1ccc(OCC(=O)N2CCN(c3nnc(-c4ccc(C)cc4)c4ccccc34)CC2)cc1 | -7.7 | -7.7* | -33%* | i | i | KCNQ2 inh confirm=+
Cc1ccccc1OCC(O)CN1C(=O)c2ccccc2C1=O (stereo not given) | / | i | / | / | /
S=c1[nH]nc(CSCCOc2ccc(Cl)cc2Cl)o1 | / | i | / | / | /
CN(C)S(=O)(=O)c1ccc(N2CCCC2)c(C(=O)NNC(=O)c2ccc(Br)cc2)c1 | -10 | -10* | -24%* | i | i | KCNQ2 inh confirm=+
COc1ccc(CC2(CO)COc3ccccc3C2=O)cc1 (stereo not given) | 0.07 | i | / | / | /
CNS(=O)(=O)c1cccc(C(=O)NCC(c2cccs2)N2CCOCC2)c1 (stereo not given) | 1.8 | i | / | / | /
Cc1ccc(-c2nc3cccnc3s2)cc1NS(=O)(=O)c1ccc2c(c1)CCCC2 | -6 | -6* | / | / | /
CCOCCCn1c(SC(C(=O)Nc2cc(C)ccc2C)c2ccccc2)nnc1-c1ccc(Cl)cc1 (stereo not given) | -9.6 | -9.6* | -24%* | i | i | KCNQ2 inh confirm=+
CCc1cccc(C)c1NC(=O)CC1Oc2ccc(C)cc2NC1=O (stereo not given) | 0.16 | i | / | / | /
COc1ccc(N(CC(=O)NCCC2=CCCCC2)S(=O)(=O)c2ccc(C)cc2)cc1 | / | i | / | / | /
Cc1nc(Sc2ccc(Br)cc2)c(C#N)c(C)c1[N+](=O)[O-] | -7.7 | -7.7* | -20%* | i | i | KCNQ2 inh confirm=i
CCOC(=O)C(CSCC(=O)c1ccc(Cl)cc1Cl)NC(=O)OC(C)(C)C (stereo not given) | -7.7 | -7.7* | -28%* | i | i | KCNQ2 inh confirm=+
CC(C)(C)n1nc2c(c1NC(=O)Cc1ccccc1)CS(=O)(=O)C2 | 1.6 | i | / | / | /

Bioassay records as filed in PubChem.
